In experiment [1] the target is Transcription factor E2F1 (Homo sapiens) (UniProt Q01094). In words: ATG_E2F_CIS: Attagene CIS-FACTORIAL HepG2 Assay for human E2F Transcription Factor 1 (AID 2282935). The following applies: HepG2 Attagene cis-reporter, E2F reporter RNA transcripts; actives raise or lower the signal. The method in brief: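 Multiplexed cis-reporter assay: HepG2, transient transfection, 24 h dosing, mRNA quantitation by labeled RT-PCR and CE.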

Experiment [2] in a line: ATG_E_Box_CIS: Attagene CIS-FACTORIAL HepG2 Assay for human Enhancer Box (E-box) (AID 2282936). The following applies: HepG2 E-box cis-reporter transcription, actives raise or lower the signal. The method in brief: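 Multiplexed CIS reporter system in transiently transfected HepG2 cells measures native transcription factor activity. Reporter RNA after 24 h exposure is profiled by RT-PCR-capillary electrophoresis.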

Experiment [3] is described as follows: ATG_M_61_CIS: Attagene CIS-FACTORIAL HepG2 Assay for M61 Transcription Factor (Internal Marker) (AID 2282937). As to conditions: HepG2 Attagene CIS-FACTORIAL M61 internal marker reporter; actives raise or lower the signal. The method in brief: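 Human liver HepG2, transient MRTU transfection (cis promoter elements), 24 h compound. Total RNA → oligo(dT) RT → PCR → FAM label → HpaI → CE. Internal background marker; bidirectional fitting, DMSO = baseline.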

Experiment [4] is described as follows: ATG_EGR_CIS: Attagene CIS-FACTORIAL HepG2 Assay for human Early Growth Response 1 (EGR1) (AID 2282938). As to conditions: HepG2 Attagene CIS-FACTORIAL EGR reporter mRNA; actives raise or lower the signal. The method in brief: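 Transient transfection of human HepG2 with multiple cis-regulated reporter units, chemical exposure 24 h, total RNA isolated. Reverse transcription, PCR, fluorescent labelling and capillary electrophoresis quantify reporter transcripts; activity fitted bidirectionally against DMSO.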

The nature of experiment [5]: ATG_M_19_CIS: Attagene CIS-FACTORIAL HepG2 Assay for M19 Transcription Factor (Internal Marker) (AID 2282939). The following applies: HepG2 Attagene CIS-FACTORIAL M19 internal marker reporter; actives raise or lower the signal. A digest of the protocol:
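Readout: fluorescent reporter-transcript fragments by capillary electrophoresis after RT-PCR. Human HepG2 liver cells carried transfected MRTU constructs reporting endogenous transcription-factor activity; exposure 24 h. Gain or loss of signal fitted relative to DMSO.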

Experiment [6] is described as follows: ATG_ERE_CIS: Attagene CIS-FACTORIAL HepG2 Assay for Estrogen Response Element (ERE) (AID 2282940). As to conditions: HepG2 ERE cis-reporter, Attagene RNA transcript; actives raise or lower the signal. The method in brief: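 Readout: reporter mRNA induction by RT-PCR, FAM-labelled primer extension, HpaI digestion and capillary electrophoresis, 24 h after dosing transfected HepG2 cells. Endogenous transcription factors act on cis-element-regulated reporters. Gain or loss fitted against DMSO.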

Experiment [7] in a line: ATG_Ets_CIS: Attagene CIS-FACTORIAL HepG2 Assay for human Erythroblast Transformation Specific (ETS) (AID 2282941). As to conditions: HepG2 ETS cis-reporter transcription, actives raise or lower the signal. The method in brief:
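Human HepG2 hepatoma cells were transiently transfected with promoter-driven reporter constructs and treated for 24 hours. Reporter transcripts were quantified by RT-PCR with fluorescent primer extension; bidirectional curve fitting used DMSO as reference.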

Experiment [8] addresses Hepatocyte nuclear factor 3-beta (Homo sapiens) (UniProt Q9Y261). Briefly: ATG_FoxA2_CIS: Attagene CIS-FACTORIAL HepG2 Assay for human Forkhead box A2 (FOXA2) (AID 2282942). The following applies: HepG2 cis-reporter transcription factor activity, 24 h; actives raise or lower the signal. The method in brief: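 Transient MRTU transfection of HepG2 liver cells; 24 h treatment; total RNA → oligo(dT) RT → PCR → FAM primer extension → HpaI cut → CE. Bidirectional fit vs DMSO.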

Experiment [9] in a line: ATG_GATA_CIS: Attagene CIS-FACTORIAL HepG2 Assay for human GATA Binding Protein (AID 2282944). As to conditions: HepG2 GATA cis-element reporter, Attagene multiplex mRNA; actives raise or lower the signal. A digest of the protocol: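 Read-out: fluorescent reporter mRNA fragments resolved by capillary electrophoresis after RT-PCR. Human liver HepG2 cells carried transiently transfected cis-regulated reporter constructs; chemicals incubated 24 h; gain or loss of signal fitted relative to DMSO.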

A short description of experiment [10]: ATG_FoxO_CIS: Attagene CIS-FACTORIAL HepG2 Assay for human Forkhead box O (FoxO) (AID 2282943). The following applies: HepG2 Attagene cis-reporter, FoxO element, mRNA; actives raise or lower the signal. A digest of the protocol:
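Values reflect reporter mRNA induction or loss in HepG2 cells 24 h post-dosing, fitted bidirectionally with DMSO as negative control and baseline. Detection used RT-PCR and fluorescence capillary electrophoresis.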

Values joined by “and” are separate entries in the source; they are usually repeats but may differ in a detail not shown here. Identical values can stand only once. Active and inactive are the calls of the source. The calls were made as follows: active = hit-call score of the fitted dose curve at least 0.9, where 1 is the maximum; inactive = score below 0.9.

Hepatocyte nuclear factor 3-beta (Homo sapiens), sequence (Q9Y261 whole entry, looked up): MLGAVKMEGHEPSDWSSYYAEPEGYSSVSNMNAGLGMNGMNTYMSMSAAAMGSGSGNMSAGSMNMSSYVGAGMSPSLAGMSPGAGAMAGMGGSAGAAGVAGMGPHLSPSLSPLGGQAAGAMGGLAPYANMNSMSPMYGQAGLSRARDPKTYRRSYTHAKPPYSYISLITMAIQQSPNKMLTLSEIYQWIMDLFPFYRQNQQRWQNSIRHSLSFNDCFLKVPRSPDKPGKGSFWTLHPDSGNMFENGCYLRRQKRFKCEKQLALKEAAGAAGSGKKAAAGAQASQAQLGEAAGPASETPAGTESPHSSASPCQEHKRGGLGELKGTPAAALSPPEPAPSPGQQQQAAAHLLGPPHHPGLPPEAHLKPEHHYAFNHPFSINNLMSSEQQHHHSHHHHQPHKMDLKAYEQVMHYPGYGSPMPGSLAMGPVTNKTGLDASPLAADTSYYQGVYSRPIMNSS
Transcription factor E2F1 (Homo sapiens), sequence (Q01094 whole entry, looked up): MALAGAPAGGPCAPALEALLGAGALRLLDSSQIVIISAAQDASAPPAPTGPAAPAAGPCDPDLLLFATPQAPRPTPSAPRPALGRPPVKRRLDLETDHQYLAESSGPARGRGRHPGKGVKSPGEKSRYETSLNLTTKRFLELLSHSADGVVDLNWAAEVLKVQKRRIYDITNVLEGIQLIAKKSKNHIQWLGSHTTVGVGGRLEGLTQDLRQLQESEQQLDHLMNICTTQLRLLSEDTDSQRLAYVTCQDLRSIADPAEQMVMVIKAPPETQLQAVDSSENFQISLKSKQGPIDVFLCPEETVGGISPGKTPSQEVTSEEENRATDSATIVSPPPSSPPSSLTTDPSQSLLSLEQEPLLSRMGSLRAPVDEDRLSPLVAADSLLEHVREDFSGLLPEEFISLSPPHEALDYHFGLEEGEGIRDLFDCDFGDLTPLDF

Regarding `CC(O)C(=O)O` (centres undefined), the outcome in experiment [1], in experiment [2], in experiment [3], in experiment [4], in experiment [5] and in experiment [6] was inactive. The compound was called inactive in experiment [7], in experiment [8] and in [9].
In the case of `CC[C@H](C)[C@@H](C(=O)O)n1sc2ccccc2c1=O`, the call in experiment [1], in experiment [2], in experiment [3], in [4], in [5] and in experiment [6] was inactive. Also, the outcome in experiment [7], in [8] and in experiment [9] was inactive.
On to `Cc1oc(-c2ccccc2)nc1CCOc1ccc(C[C@H](Nc2ccccc2C(=O)c2ccccc2)C(=O)O)cc1`, for which the call in [1], in experiment [2], in [3], in [5], in [7] and in [8] was inactive. In addition, in experiment [9], the result was inactive. The AC50 in experiment [4] is 17100 nM (active); in experiment [6] it was 0.000523 µM (active).
With `NC(=O)N(O)[C@@H]1C=C[C@H](Oc2cccc(Oc3ccc(F)cc3)c2)C1`, the call in experiment [1], in [2], in experiment [3], in experiment [5], in experiment [6] and in experiment [7] was inactive. Also, the compound was called inactive in [8] and in [9]. The AC50 in [4] was 33000 nM (active).
For the compound `OC1CCC(C2CCCCC2)CC1` (centres undefined), the compound was called inactive in experiment [1], in experiment [2], in experiment [3], in [4], in [5] and in [7]. The call in experiment [8] and in [9] was inactive. Besides, in experiment [6], the AC50 was 27 µM (active) and 27.4 µM (active) and 27.5 µM (active).
On to `CCCOc1sc(C(=O)N2CCC(c3cc(CN)ccc3F)CC2)c(C)c1Br`, for which the compound was classed as inactive in experiment [1], in [2], in [3], in experiment [4], in experiment [5] and in experiment [7]. Moreover, the outcome in experiment [8] and in experiment [9] was inactive. Moreover, the AC50 in experiment [6] is 2.72 µM (active).
For `O=c1c(-c2ccc(O)cc2)coc2cc(O)ccc12`, the outcome in [1], in [2], in experiment [3], in experiment [4], in [5] and in experiment [7] was inactive. The result in experiment [8] and in experiment [9] was inactive. In addition, the AC50 in experiment [6] is 410 nM (active) [middle of 4 runs].
`O=[N+]([O-])c1ccc(O)cc1`: the call in [1], in experiment [2], in [3], in experiment [4], in [5] and in experiment [6] was inactive. Besides, the compound was classed as inactive in experiment [7], in experiment [8], in [10] and in experiment [9].
As to `Oc1cc2ccccc2c2ccccc12`, the result in [1], in [2], in [3], in [4], in experiment [5] and in experiment [6] was inactive. The compound was called inactive in experiment [7], in [8] and in [9].
As to `CCc1nn(C2CCCCC2)c2cc(C3(C#N)CCC(C(=O)O)CC3)ccc12` (centres undefined), the outcome in experiment [1], in experiment [2], in experiment [3], in experiment [4], in [5] and in experiment [7] was inactive. The result in experiment [8] and in [9] was inactive. For the same compound, in [6], the AC50 was 2.31 µM (active).
Turning to `COc1ccc([N+](=O)[O-])cc1N`, the compound was called inactive in experiment [1], in experiment [2], in [3], in experiment [4], in experiment [5] and in [6]. Also, the compound was classed as inactive in [7], in experiment [8] and in experiment [9].
As for `CCCCCCCCC(=O)O`, the result in experiment [1], in experiment [2], in [3], in experiment [4], in experiment [5] and in experiment [6] was inactive. Also, the call in [7], in [8], in experiment [10] and in [9] was inactive.
For `CCCCCCCCCCCCN1CCCC1=O`, the compound was called inactive in experiment [1], in experiment [2], in experiment [3], in experiment [4], in experiment [5] and in experiment [6]. The call in experiment [7], in experiment [8] and in experiment [9] was inactive.
For `CCCCCCC(=O)O`, the result in [1], in [2], in experiment [3], in [4], in experiment [5] and in experiment [6] was inactive. In addition, the outcome in [7], in [8], in experiment [10] and in experiment [9] was inactive.
For the compound `CC(=O)CC(C)(C)O`, the result in experiment [1], in [2], in experiment [3], in experiment [4], in [5] and in [6] was inactive. Moreover, the compound was called inactive in experiment [7], in experiment [8] and in experiment [9].
Regarding `COCC(C)OCC(C)O` (centres undefined), the outcome in experiment [1], in [2], in [3], in experiment [4], in experiment [5] and in experiment [6] was inactive. Moreover, the compound was called inactive in [7], in experiment [8], in [10] and in experiment [9].
`CCCCCCCCCCCCc1ccccc1S(=O)(=O)O`: the call in [1], in experiment [2], in experiment [3], in experiment [4], in experiment [5] and in experiment [6] was inactive. Also, the compound was called inactive in experiment [7], in experiment [8] and in [9].
Consider `CN(C)C=O`, for which the compound was classed as inactive in experiment [1], in experiment [2], in experiment [3], in [4], in experiment [5] and in [6]. Also, the compound was classed as inactive in [7], in experiment [8] and in [9].
On to `CCC(C)(C)C1CCC(O)CC1` (centres undefined), for which the outcome in experiment [1], in experiment [2], in experiment [3], in experiment [4], in [5] and in experiment [7] was inactive. Further, the result in [8] and in experiment [9] was inactive.

As usually defined, the AC50 is the midpoint of the concentration-response curve, whichever way the signal moves.

(Values after PubChem BioAssay (EPA / NIEHS).)
